PubChem BioAssay
Calls of active or inactive are those of the source.

Legend:
[1] = tested on: Plasmodium falciparum Sir2 (PF13_0152, Sir2A); test: pfSir2 binders on small-molecule microarrays, primary screen, biochemical, small-molecule microarray, 635 nm fluorescence (AID 1098); details: small-molecule microarray binding, fluorescence 635 nm; higher = more signal;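 further: score merges spot fluorescence intensity with its signal-to-noise ratio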
[2] = small-molecule microarray binders of probe aDKK1, primary screen, biochemical, biotinylated probe, 635/667 nm fluorescence (AID 1099); details: higher = more signal;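 further: score merges 667nm spot fluorescence with signal to noise across triplicate slides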
[3] = small-molecule microarray binders of probe aCHRDL2, primary screen, biochemical, biotinylated probe, 635/667 nm fluorescence (AID 1100); details: higher = more signal
[4] = splicing luciferase reporter signal modulators, primary screen, spliceosome inhibition project, cell-based, HEK293, splice +/- reporter (AID 1101); details: luminescence, 24 h, higher = more signal, called active from +8 up or from −8 down;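 further: HEK293 cells carrying a splicing-competent luciferase reporter gene; test concentration not given here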
[5] = molecular target: Fibroblast growth factor 10 (Homo sapiens) (UniProt O15520); test: FGF10 binders on small-molecule microarrays, primary screen, biochemical, small-molecule microarray, 635 nm fluorescence (AID 1102); details: FGF10 binding, fluorescence 635 nm, higher = more signal
[6] = tested on: glycogen synthase kinase-3 (GSK3A per assay name; protocol says GSK3B); test: GSK3 binders on small-molecule microarrays, primary screen, biochemical, small-molecule microarray, 635 nm fluorescence, GSK3A (AID 1103); details: small-molecule microarray binding, fluorescence 635 nm; higher = more signal; further: the record names both GSK3A and GSK3B
[7] = molecular target: Epidermal growth factor receptor (Homo sapiens) (UniProt P00533); test: EGFR binders on small-molecule microarrays, primary screen, biochemical, small-molecule microarray, 635 nm fluorescence (AID 1104); details: EGFR binding, higher = more signal;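 further: score merges 667 nm emission intensity with spot signal to noise over triplicate slides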
[8] = molecular target: Follistatin-related protein 3 (Homo sapiens) (UniProt O95633); test: FSTL3 binders on small-molecule microarrays, primary screen, biochemical, small-molecule microarray, 635 nm fluorescence (AID 1105); details: FSTL3 binding, higher = more signal;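 further: score merges emission near 667 nm and signal to noise per printed spot across three slides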
[9] = molecular target: Dickkopf-related protein 1 (Homo sapiens) (UniProt O94907); test: DKK1 binders on small-molecule microarrays, primary screen, biochemical, small-molecule microarray, 635 nm fluorescence scan (AID 1106); details: DKK1 binding, higher = more signal;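 further: score merges emission near 667 nm with signal to noise over three replicate slides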
[10] = tested on: Inhibin beta A chain (activin A); test: INHBA (activin A) binders on microarrays, primary screen, biochemical, small-molecule microarray, 635 nm fluorescence scan (AID 1107); details: small-molecule microarray binding, higher = more signal;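 further: mouse activin A protein probed at 4.33 µg/mL on printed slides; score merges bound-protein fluorescence near 667 nm with spot signal-to-noise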
[11] = tested on: Human papillomavirus type 1a protein E7 (residues 44-93); test: HPV1a E7 fragment binders on microarrays, primary screen, biochemical, small-molecule microarray, residues 44-93, 635 nm fluorescence (AID 1108); details: small-molecule microarray binding, fluorescence 635 nm; higher = more signal;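 further: E7 fragment applied at 1 µg/mL in TBST for 1 h at 4 C; score combines spot fluorescence with its signal to noise ratio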
[12] = modulators of HCV replicon luciferase signal, primary screen, HCV replication inhibitor project, Huh7 cells, luciferase reporter (AID 1109); details: 48 h, higher = more signal;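 further: huh7 hepatoma cells harbouring a luciferase neomycin HCV replicon reporter; luciferase luminescence as measure of HCV replicon replication; test concentration not given here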
[13] = molecular target: Left-right determination factor 2 (Homo sapiens) (UniProt O00292); test: LEFTY2 binders on small-molecule microarrays, primary screen, biochemical, small-molecule microarray, 635 nm fluorescence scan (AID 1110); details: LEFTY2 binding, higher = more signal
[14] = molecular target: Calmodulin-1 (Homo sapiens) (UniProt P0DP23); test: CALM1 binders on microarrays, EGTA buffer, profiling panel, biochemical, small-molecule microarray, Cy5-labelled CALM1 (AID 1111); details: Cy5-CALM1 binding fluorescence, higher = more signal;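 further: labelled calmodulin applied in Tris saline Tween buffer holding calcium plus EGTA and DTT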
[15] = molecular target: Calmodulin-1 (Homo sapiens) (UniProt P0DP23); test: calcium-bound CALM1 binders on microarrays, profiling panel, artefact control for SMM control-protein annotation, biochemical, small-molecule microarray, Cy5-labelled CALM1, plus calcium (AID 1112); details: Cy5-CALM1 binding fluorescence, higher = more signal;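 further: score merges spot fluorescence with signal to noise from triplicate slides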
[16] = small-molecule microarray binders of probe aWnt5a, primary screen, biochemical, biotinylated probe, 635/667 nm fluorescence (AID 1113); details: higher = more signal;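 further: score merges 667 nm fluorescence intensity with signal-to-noise per printed feature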
[17] = small-molecule microarray binders of probe aShh, primary screen, biochemical, biotinylated probe, 635/667 nm fluorescence (AID 1114); details: higher = more signal;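 further: probe is biotin-labelled aShh protein from a stem cell growth factor screen; measures binding of labelled protein to compounds printed on the slide; score merges feature fluorescence at 667 nm with signal-to-noise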
[18] = small-molecule microarray binders of probe aNog, primary screen, biochemical, biotinylated probe, 635/667 nm fluorescence (AID 1115); details: higher = more signal;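 further: probe is biotinylated aNog protein used at 0.15 µg/mL for 1 h at 4 C; z-score combines 667 nm fluorescence of each spot with its signal to noise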
[19] = molecular target: Torsin-1A-interacting protein 1 (Homo sapiens) (UniProt Q5JTV8); test: LAP1 binders from COS7 cell lysate, primary screen, small-molecule microarray, 635/667 nm fluorescence (AID 1116); details: COS7-hLAP1 lysate binding, 635 nm fluorescence, higher = more signal
[20] = molecular target: Alpha-bungarotoxin (Bungarus multicinctus) (UniProt P60615); test: alpha-bungarotoxin binders on microarray, profiling panel, artefact control for SMM control protein annotation, biochemical, small-molecule microarray, Alexa647 label, 635/667 nm fluorescence (AID 1117); details: alpha-BTX-A647 binding fluorescence, higher = more signal
Sequence of Alpha-bungarotoxin (Bungarus multicinctus) (P60615 whole entry, looked up): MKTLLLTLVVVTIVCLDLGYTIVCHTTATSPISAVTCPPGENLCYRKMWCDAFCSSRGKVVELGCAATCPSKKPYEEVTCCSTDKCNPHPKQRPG

Sequence of Fibroblast growth factor 10 (Homo sapiens) (O15520 whole entry, looked up): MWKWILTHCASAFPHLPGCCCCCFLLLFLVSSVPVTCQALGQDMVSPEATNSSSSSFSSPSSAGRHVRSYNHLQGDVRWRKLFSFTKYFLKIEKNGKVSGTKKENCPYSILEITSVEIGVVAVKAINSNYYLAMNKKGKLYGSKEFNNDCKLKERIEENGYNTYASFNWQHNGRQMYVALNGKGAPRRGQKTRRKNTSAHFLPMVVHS
Sequence of Follistatin-related protein 3 (Homo sapiens) (O95633 whole entry, looked up): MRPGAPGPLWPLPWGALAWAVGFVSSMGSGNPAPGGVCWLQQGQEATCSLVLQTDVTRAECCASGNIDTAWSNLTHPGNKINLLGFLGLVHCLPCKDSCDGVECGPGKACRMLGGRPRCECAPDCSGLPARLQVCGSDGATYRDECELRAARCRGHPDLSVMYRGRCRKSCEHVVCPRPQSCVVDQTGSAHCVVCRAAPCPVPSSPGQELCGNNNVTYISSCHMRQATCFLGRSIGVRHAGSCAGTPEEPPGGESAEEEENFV
Sequence of Epidermal growth factor receptor (Homo sapiens) (P00533 whole entry, looked up): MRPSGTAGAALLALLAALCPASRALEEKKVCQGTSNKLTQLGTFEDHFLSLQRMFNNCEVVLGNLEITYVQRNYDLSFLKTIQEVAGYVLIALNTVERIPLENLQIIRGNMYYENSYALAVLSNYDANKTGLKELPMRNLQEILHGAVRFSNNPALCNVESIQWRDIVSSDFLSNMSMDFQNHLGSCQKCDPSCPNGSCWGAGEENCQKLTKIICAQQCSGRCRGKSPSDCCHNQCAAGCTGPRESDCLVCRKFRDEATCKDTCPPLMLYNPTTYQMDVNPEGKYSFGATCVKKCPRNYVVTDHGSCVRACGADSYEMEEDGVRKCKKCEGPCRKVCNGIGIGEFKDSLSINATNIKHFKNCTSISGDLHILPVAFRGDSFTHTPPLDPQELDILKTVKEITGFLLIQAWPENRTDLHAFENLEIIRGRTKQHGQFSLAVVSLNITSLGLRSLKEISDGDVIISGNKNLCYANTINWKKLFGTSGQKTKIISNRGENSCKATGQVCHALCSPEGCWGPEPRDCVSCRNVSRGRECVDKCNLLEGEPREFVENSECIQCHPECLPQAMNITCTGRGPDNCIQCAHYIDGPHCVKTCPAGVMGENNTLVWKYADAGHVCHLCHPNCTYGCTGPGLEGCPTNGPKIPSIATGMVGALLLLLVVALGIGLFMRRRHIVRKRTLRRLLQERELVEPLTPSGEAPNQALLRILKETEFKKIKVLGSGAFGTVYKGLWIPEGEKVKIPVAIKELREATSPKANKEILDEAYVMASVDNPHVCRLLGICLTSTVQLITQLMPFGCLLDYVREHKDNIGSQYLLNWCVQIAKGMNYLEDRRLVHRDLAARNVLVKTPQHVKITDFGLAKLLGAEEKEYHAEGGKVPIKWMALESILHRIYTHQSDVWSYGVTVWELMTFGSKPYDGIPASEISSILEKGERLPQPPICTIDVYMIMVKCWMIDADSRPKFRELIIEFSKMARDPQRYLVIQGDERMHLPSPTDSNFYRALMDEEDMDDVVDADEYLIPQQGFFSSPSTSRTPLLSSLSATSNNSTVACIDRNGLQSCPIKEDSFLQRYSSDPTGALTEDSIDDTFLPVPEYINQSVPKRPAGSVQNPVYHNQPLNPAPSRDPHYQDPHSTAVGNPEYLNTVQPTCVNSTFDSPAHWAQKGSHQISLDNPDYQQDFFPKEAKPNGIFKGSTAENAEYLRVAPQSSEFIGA
Sequence of Torsin-1A-interacting protein 1 (Homo sapiens) (Q5JTV8 whole entry, looked up): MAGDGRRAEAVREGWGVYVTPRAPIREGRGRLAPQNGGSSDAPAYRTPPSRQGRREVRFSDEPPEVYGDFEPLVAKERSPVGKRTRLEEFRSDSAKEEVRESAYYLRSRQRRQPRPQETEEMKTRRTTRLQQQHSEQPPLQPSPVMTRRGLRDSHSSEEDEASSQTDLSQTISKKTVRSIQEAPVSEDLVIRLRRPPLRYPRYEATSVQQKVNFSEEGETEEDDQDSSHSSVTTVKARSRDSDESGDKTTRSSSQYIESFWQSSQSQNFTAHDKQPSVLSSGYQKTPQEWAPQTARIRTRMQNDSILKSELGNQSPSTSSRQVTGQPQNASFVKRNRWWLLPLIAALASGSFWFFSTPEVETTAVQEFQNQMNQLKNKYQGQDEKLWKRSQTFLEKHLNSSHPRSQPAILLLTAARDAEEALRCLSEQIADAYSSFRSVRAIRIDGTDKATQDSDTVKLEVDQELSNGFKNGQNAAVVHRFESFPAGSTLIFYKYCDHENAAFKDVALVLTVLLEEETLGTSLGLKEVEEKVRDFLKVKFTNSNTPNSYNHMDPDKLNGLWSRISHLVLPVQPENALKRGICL
Sequence of Dickkopf-related protein 1 (Homo sapiens) (O94907 whole entry, looked up): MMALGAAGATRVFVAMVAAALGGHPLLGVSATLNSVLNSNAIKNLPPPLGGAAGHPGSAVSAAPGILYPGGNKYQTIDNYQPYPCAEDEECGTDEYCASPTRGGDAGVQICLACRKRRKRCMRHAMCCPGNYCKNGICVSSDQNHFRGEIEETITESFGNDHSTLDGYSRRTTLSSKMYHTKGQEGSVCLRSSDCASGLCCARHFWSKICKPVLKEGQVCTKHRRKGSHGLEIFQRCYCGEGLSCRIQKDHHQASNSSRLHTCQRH
Sequence of Left-right determination factor 2 (Homo sapiens) (O00292 whole entry, looked up): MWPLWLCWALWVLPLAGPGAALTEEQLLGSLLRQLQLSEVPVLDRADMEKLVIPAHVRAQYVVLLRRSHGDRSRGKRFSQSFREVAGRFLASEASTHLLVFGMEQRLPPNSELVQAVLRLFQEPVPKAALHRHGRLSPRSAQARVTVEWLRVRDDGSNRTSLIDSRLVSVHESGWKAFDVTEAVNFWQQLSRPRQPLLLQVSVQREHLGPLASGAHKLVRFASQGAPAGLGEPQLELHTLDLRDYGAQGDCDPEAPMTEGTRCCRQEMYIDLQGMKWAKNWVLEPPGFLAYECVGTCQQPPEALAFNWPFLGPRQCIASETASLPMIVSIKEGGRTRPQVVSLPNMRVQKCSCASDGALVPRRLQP

| Structure (SMILES) | composite z-score [1] | composite z-score [2] | composite z-score [3] | z-score [4] | composite z-score [5] | composite z-score [6] | composite z-score [7] | composite z-score [8] | composite z-score [9] | composite z-score [10] | composite z-score [11] | z-score [12] | composite z-score [13] | composite z-score [14] | composite z-score [15] | composite z-score [16] | composite z-score [17] | composite z-score [18] | composite z-score [19] | composite z-score [20] |
| --- | --- | --- | --- | --- | --- | --- | --- | --- | --- | --- | --- | --- | --- | --- | --- | --- | --- | --- | --- | --- |
| CCOC(=O)C1=NO[C@@]2(C=C(Br)C3(OCCCO3)[C@H]3O[C@H]32)C1 | 0.984 | -0.042 | 0.521 | 0.0671 (inactive) | 1.07 | 0.827 | 1.13 | 0.842 | 1.66 | 1.59 | 0.339 | -0.154 | 1.13 | -2.14 | -2.64 | -0.138 | 0.0952 | -0.452 | -0.143 | 2.04 |
| COc1ccc(O[C@H]2C=C[C@@H](c3ccccc3)O[C@@H]2CON=C(C)CCN2CCc3nc(-c4ccccc4)c(-c4ccccc4)cc3C2)cc1 | 0.51 | -0.259 | -0.0652 | -0.365 (inactive) | -0.156 | -0.796 | -0.538 | 0.0193 | 0.162 | 0.829 | -0.797 | -3.38 | -0.417 | 0.387 | -0.0427 | -0.169 | -0.123 | -0.198 | 0.173 | 0.67 |
| CCOC(=O)[C@H](Cc1ccccc1)NC(=O)CCC1CC(OC(=O)NCCc2ccc(F)cc2)CC2(CCCC(COC(=O)NCCOC)O2)O1 (stereo not given in full) | 0.637 | 0.765 | -0.504 | 0.371 (inactive) | 0.984 | 0.614 | 0.856 | 0.969 | 1.13 | 0.163 | 1.4 | 0.686 | 0.529 | 0.276 | -0.109 | -0.116 | 0.131 | 0.0853 | 0.979 | 0.574 |
| CC(=O)O[C@H]1C2=CO[C@H](C)[C@H]3[C@H]4C5=C([C@H](O)[C@H]6O[C@H]6C5=O)[C@H](OC4C)[C@@]23C(=O)[C@@H]2O[C@@H]21 (stereo not given in full) | 1.74 | -0.238 | -0.647 | -4.6 (inactive) | 0.916 | -0.0987 | -0.121 | 0.0068 | 0.538 | 0.528 | -0.361 | -4.68 | 0.384 | -0.935 | -0.994 | 0.0108 | 0.0804 | 0.262 | 0.963 | -1.03 |
| C#CCCCON=C1C[C@@H](O)[C@@H](O)[C@@H]2[C@@H]3C(=O)N(Cc4ccccc4)C(=O)[C@@H]3CC[C@@H]12 | -0.596 | -0.0538 | 0.0175 | 0.351 (inactive) | -0.158 | -0.287 | 0.193 | -0.016 | -0.211 | 0.359 | 0.0417 | 0.858 | 0.26 | -0.274 | -0.0051 | -0.0236 | -0.253 | -0.133 | -0.194 | -0.221 |
| CO[C@H]1COC(=O)CCC[C@@H](C)[C@H](OC)COC(=O)[C@@H]2CCCN2C(=O)CC=C[C@@H]1C | 1.78 | -0.313 | -0.959 | -0.599 (inactive) | 0.269 | 0.482 | 0.802 | 1.02 | 1.16 | 1.26 | -1.68 | -2.06 | 1.18 | -0.984 | -1.72 | -0.236 | -0.0533 | -0.0553 | 1.09 | 0.199 |
| O=C1[C@H]2[C@H]3[C@H](O)[C@H](O)CC(=NOCc4ccccc4)[C@@H]3CC[C@H]2C(=O)N1c1ccc(F)cc1F | 0.0102 | -0.376 | -0.554 | -1.29 (inactive) | 0.224 | -0.0906 | 0.208 | 0.286 | 0.347 | -0.178 | -0.392 | 0.606 | 0.303 | -0.201 | -0.57 | -0.0519 | 0.0278 | 0.0369 | 0.0133 | 0.297 |
